Consider 30 molecules from PubChem BioAssay AID651953 (The Scripps Research Institute Molecular Screening Center, 2012).

The campaign covered roughly 2,400 compounds. About 430 (18%) were called active. These entries were drawn from the full list. A number with no mark means an inactive call. Rule as the data show it: active = activation above about 12%; inactive = the rest.

This test is described as follows: nonspecific calcium signal increase, Ga16 cells – cell-based, fluorescence, counter-screen for TAAR1 antagonist project (AID 651953).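 Also: 0% = vehicle wells and 100% = saturating stimulus response.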 The following applies: Ga16-expressing cells, agonist counterscreen, at 3 µM, stronger effect = higher value. Background: Counterscreens check selectivity or assay interference.
Turning to `COC(=O)Cc1nnn2c1[C@H](C)[C@H](c1ccccc1Br)OCC2`, the activation is 9.39%.

Consider `CSCCC(NC(=O)COc1ccccc1)C(=O)OCCOc1ccc(Br)cc1` (stereo not given), for which the activation was 4.3%.

Regarding `CC(C)Oc1cc(F)ccc1-c1cc(C(=O)Nc2ccc(F)cc2)[nH]n1`, the activation is 5.64%.

As to `C[C@H](NC(=O)c1nc[nH]c1C(=O)NCC(=O)OC(C)(C)C)C(=O)OCc1ccccc1`, the activation is 6.84%.

Take `Cc1nc(N2CCN(c3ccccn3)CC2)c2c(C)c(C(=O)Nc3ccc(F)cc3)sc2n1`: the activation is 8.75%.

On to `O=C(COC(=O)CCCSc1nc2ccccc2[nH]1)Nc1ccc(Oc2ccccc2)cc1`, for which the activation was 8.31%.

With `COc1ccc(/C=C/C(=O)Nc2ccc(C34CC5CC(CC(O)(C5)C3)C4)cc2)cc1OC`, the activation was 11.4%.

`CC(=O)Nc1ccc(NC(=O)COC(=O)C2CCC(C(C)(C)C)CC2)cc1` (stereo not given): the activation was 12.5% (active).

For the molecule `COc1ccc(OC)c2[nH]c(=O)c(CCNC(=O)C(=O)c3c[nH]c4ccccc34)cc12`, the activation was 9.04%.

For the molecule `COc1ccc(C(=O)Oc2ccc(-c3nnco3)cc2)cc1S(=O)(=O)N1CCOCC1`, the activation was 8.48%.

Consider `O=S(=O)(c1cccs1)N1CCCc2nc(-c3ccc(Br)cc3)ccc21`, for which the activation was 5.49%.

As for `C=CCC[C@@H](Cc1ccc(F)cc1)C(=O)O[C@H](CNC(=O)[C@H](CC=C)CC(=O)N(CCO)Cc1ccccc1)c1ccccc1`, the activation was 5.79%.

Regarding `COc1ccc(CCNC(=O)c2ccc(CS(=O)(=O)c3ccc(Br)cc3)o2)cc1OC`, the activation was 13.5% (active).

`O=C(COC(=O)c1ccccc1SCC(=O)N1CCCC1)Nc1ccccc1OC(F)F`: the activation is 9.11%.

For `COc1cc(SC#N)ccc1N=Cc1c(C)[nH]n(-c2ccc(C)cc2)c1=O`, the activation is 7.36%.

Consider `COC(=O)C1=C(C)N(Cc2ccc(F)cc2)C(=S)NC1c1cccc(Cl)c1` (stereo not given), for which the activation is 2.63%.

Regarding `C[C@H](O)[C@@H]1C(=O)N2CCc3c([nH]c4c(-c5ccc6c(c5)OCO6)cccc34)[C@@H]2C[C@@H]1N(C)C(=O)c1ccco1`, the activation is 5.11%.

Consider `O=C(NCCN1CCOCC1)c1ccc(/C=C2\Sc3ccccc3N(Cc3ccc(F)cc3)C2=O)cc1`, for which the activation is 9.85%.

Turning to `COc1cc(/C=C2/C(=O)ON=C2C)ccc1OCc1ccccc1F`, the activation is 12.4% (active).

`O=S1(=O)c2c(cccc2N2CCCCC2)O[C@H](COCc2ccccc2)CN1C1CC1`: the activation is 2.53%.

With `Cc1cccc(NC(=O)c2nc[nH]c2C(=O)NCC(=O)OCc2ccccc2)c1`, the activation is 4.58%.

As to `O=C(Oc1ccc(-c2nnco2)cc1)c1ccc(F)c(S(=O)(=O)N2CCOCC2)c1`, the activation is 11.4%.

For the molecule `CCOc1ccc(N2CC(C(=O)N/N=C/c3sccc3C)CC2=O)cc1` (stereo not given), the activation was 1%.

As to `O=c1[nH]c(CSc2ncc(-c3ccc(F)cc3)n2Cc2ccco2)nc2ccccc12`, the activation is 9.09%.

`O=C(NCc1ccc2c(c1)OCO2)c1c(-c2ccsc2)sc2ccccc12`: the activation is 3.18%.

`C[C@@H]1CN([C@@H](C)CO)S(=O)(=O)c2ccc(C#Cc3cccc(F)c3)cc2O[C@H]1CN(C)S(=O)(=O)c1cn(C)cn1`: the activation is 13.6% (active).

For the molecule `O=C(COC(=O)c1c2c(nc3ccccc13)CCCC2)c1ccc(Br)s1`, the activation is 2.67%.

With `CC(=O)N1CCN(C(=O)c2cc(-c3ccc(Cl)s3)nc3ccccc23)CC1`, the activation was 11.8% (active).

For the molecule `Cc1ccc2c(c1)N(CC(=O)NCCc1ccc(Cl)cc1)C(=O)c1cccnc1O2`, the activation was 8.82%.

In the case of `COc1ccc(CCNC2=C(Cl)C(=O)N(Cc3ccccc3)C2=O)cc1OC`, the activation is 10.4%.
